HT1080NT lethal – kills 2HG-producing HT-1080-NT fibrosarcoma cells. HT-1080-NT fibrosarcoma viability, CellTiter-Glo ATP luminescence, 48 h. Potency, µM (top dose mostly 46.1 µM), for inactives: at the highest dose activity, negative = less viability, usual class: cytotoxic. 1.6% of 360,000 active. AID 686970;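 note: NT is the 2HG producing partner of a matched IDH1 knockdown line; 0% = DMSO-treated cells and -100% = media-only wells without cells; nearly all actives have a fitted effect of over 55% in size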
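Read-out is CellTiter-Glo luminescence after 10 minutes at room temperature, following 48 hours' compound treatment of HT-1080-NT cells (750 cells/well, RPMI, 5% FBS, 37 degrees C).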
TGFb inhibitor – TGF-b pathway inhibition; HepG2 CAGA-GFP TGF-b/SMAD3 reporter, GFP fluorescence, 18 h; TGF-beta stimulated, 500 pg/mL final; Potency, µM (top dose mostly 46.1 µM), for the others: top-dose activity, negative = inhibition, usual class: inhibitors; 1.2% of 410,000 active; AID 588855; note: % is set by controls: 0 for no effect and ±100 for the full control effect; nearly all actives have a fitted effect of over 65% in size
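First, reporter cells (HEPG2 CAGA-GFP) rested 2 h at 37 degrees C. Next, compounds were pinned in and TGF-beta added to 500 pg/mL final. After 18 h, GFP was imaged per cell and summed per well.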
HepG2 tox-1 – kills HepG2 cells in TGF-b inhibitor counter-screen | HepG2 CAGA-GFP viability, ATP luminescence, 18 h | Potency, µM (highest dose often 46.1 µM), inactives show top-dose activity change, negative = cytotoxicity, hits mostly cytotoxic | 0.76% of 410,000 active
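CellTiter-Glo luminescence gave cytotoxicity after 18 hours at 37 degrees C. The cells were HepG2 CAGA-GFP in 1% FBS DMEM, stimulated with 500 pg/mL TGF-beta after compound addition. %Activity was normalised to no-cell wells (complete cell-killing) and DMSO (no toxicity), and curves were fitted and classified.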
ATXN viability – viability counter-screen for ATXN expression inhibitors; S2 cells (HEK-293 line with an ATXN2-luciferase reporter) viability, CellTiter-Fluor protease fluorescence, 24 h; Potency, µM (titrated, usually from 56.7 µM), hits mostly cytotoxic; 0.49% of 400,000 active; note: nearly all actives have a fitted effect of over 40% in size
ATXN2 expr inh – reduces ATXN2 reporter expression in HEK-293 cells; HEK-293 ATXN2-luciferase reporter, luminescence, 24 h; Potency, µM (top dose mostly 57 µM), for inactives: top-dose activity change, negative = inhibition, usual class: inhibitors; 0.72% of 360,000 active; AID 1745845; note: % is set by controls: 0 for no effect and ±100 for the full control effect; nearly all actives have a fitted effect of over 55% in size
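ATXN2-luciferase reporter cells (luciferase flanked by upstream and downstream ATXN2 gene portions) were treated 24 h at 37 °C with compounds at up to 57 uM. SteadyGlo luminescence gave expression; GF-AFC fluorescence gave viability.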
HT1080 IDH1KD tx – toxicity to HT-1080 IDH1 knockdown cells (counter line); HT-1080 IDH1 knockdown viability, ATP luminescence, 48 h; Potency, µM (titrated, usually from 46.1 µM), without a hit: at the top dose activity, negative = toxicity, hits mostly cytotoxic; 2% of 360,000 active; AID 686971;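 note: 0% = DMSO wells and -100% = cell-free medium wells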
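Assay cells: HT-1080 with IDH1 knockdown, 750 per well, RPMI/5% FBS. Exposure: 48 h at 37 °C following 2 h pre-incubation. Read: CellTiter-Glo luminescence; fitted concentration-response, curve class assigned.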
TGFb CAGA inh – confirmation of TGF-b signaling inhibitors in HepG2 reporter cells. shares compounds with TGFb inhibitor. HepG2 CAGA-GFP TGF-b reporter, GFP fluorescence, 18 h; cells stimulated with TGF-beta, 500 pg/mL. Potency, µM (titrated, usually from 46.1 µM), for the others: at the top dose activity, negative = inhibition, usual class: inhibitors. 63% of 1,600 active; note: % is set by controls: 0 for no effect and ±100 for the full control effect; nearly all actives have a fitted effect of over 65% in size
HepG2 tox-2 – toxic to HepG2 cells in TGF-b counterscreen; shares compounds with TGFb inhibitor; HepG2 CAGA-GFP viability, ATP luminescence, 18 h; cells stimulated with TGF-beta, 500 pg/mL; Potency, µM (titrated, usually from 46.1 µM), for inactives: at the highest dose activity, negative = cytotoxicity, actives largely listed as inhibitors; 27% of 1,600 active; note: % is set by controls: 0 for no effect and ±100 for the full control effect; nearly all actives have a fitted effect of over 70% in size
TGFb CCL64 inh – TGF-b inhibition, CCL64 orthogonal assay. shares compounds with TGFb inhibitor. CCL64 CAGA-GFP reporter, TGF-b stimulated, GFP fluorescence, 18 h. Potency, µM (doses to about 46.1 µM), inactives show at the highest dose activity, negative = inhibition, most hits filed as inhibitors. 41% of 1,600 active; note: nearly all actives have a fitted effect of over 65% in size
TGFb COP inh – TGF-b inhibition validated with COP promoter. shares compounds with TGFb inhibitor. HepG2 COP-GFP TGF-b reporter, GFP fluorescence, 18 h; cells stimulated by added recombinant TGF-beta. Potency, µM (series often up to 46.1 µM), inactives show top-dose activity, negative = inhibition, most hits filed as inhibitors. 3% of 1,600 active. AID 720537; note: nearly all actives have a fitted effect of over 70% in size
The depositor's hits bear a star; i = inactive; ? = inconclusive; . = not tested or not shown. Sampled rows, rich in hits. Any-hit rate of the full collection: about 3.8%. Calls come from the whole dose curve; as a rule, active = well fitted curve in the direction sought with a large enough effect; inconclusive = small, poorly fitted or top-dose-only effect, or another doubt; inactive = no such curve, though single readings can be large; an effect the other way counts as inactive or inconclusive. Potency is the fitted concentration of half-maximal effect.

SMILES | HT1080NT lethal | TGFb inhibitor | HepG2 tox-1 | ATXN viability | ATXN2 expr inh | HT1080 IDH1KD tx | TGFb CAGA inh | HepG2 tox-2 | TGFb CCL64 inh | TGFb COP inh
O=[N+]([O-])c1cccc(N=Nc2ccc(O)cc2O)c1 | ? | 2.5µM* | -27% | ? | ? | 5.8µM* | 12µM* | 8.2µM* | 5.8µM* | 65%
Cc1ccc(Sc2ccc(N3CCC(C(=O)Nc4ccc(Cl)cc4)CC3)nn2)cc1 | . | 0% | -5% | i | -4% | . | . | . | . | .
COc1ccc(N2CCN(C(=O)c3nn(-c4ccc(C)cc4)c(=O)n(C)c3=O)CC2)cc1 | . | -17% | 15% | i | -9% | . | . | . | . | .
Cc1cc(-n2c(=O)[nH]c(=O)n(C)c2=O)ccc1Oc1ccc(S(=O)(=O)C(F)(F)F)cc1 | . | . | . | i | . | . | . | . | . | .
CCC(C)NS(=O)(=O)c1ccc(NC(=O)C(Sc2ccccc2)c2ccccc2)cc1 (configuration not stated) | -28% | 13µM* | -25% | ? | ? | ? | ? | ? | ? | 53%
O=C(O)[C@@H]1CSCN1 | . | . | . | i | 8% | . | . | . | . | .
CN1CCN(C(CNC(=O)c2ccccc2)c2ccc3c(c2)OCO3)CC1 (configuration not stated) | . | 1% | 2% | i | 9% | . | . | . | . | .
CC(C)(C)c1ccc(C(=O)N2CCC(=O)N(C(COCc3ccccc3)Cc3ccccc3)CC2)cc1 (configuration not stated) | ? | ? | -61% | . | ? | -13% | . | . | . | .
CCOC(=O)c1sc(NC(=O)Nc2ccc(Cl)cc2)cc1C | ? | 5.6µM* | -27% | i | ? | ? | ? | ? | 16µM* | 83%
COc1cc2c(cc1OC)CN(C(=O)CCNC(=O)c1ccc(Br)cc1)CC2 | 3% | 0% | -5% | i | 0% | 1% | . | . | . | .
Cc1[nH]n(-c2ccc([N+](=O)[O-])cc2)c(=O)c1C=NCCc1c[nH]c2ccccc12 | ? | 11% | -40% | i | -15% | ? | . | . | . | .
Cc1ccc2ccc(Cl)cc2n1 | . | . | . | i | 17% | . | . | . | . | .
CCOC(=O)c1c(C)[nH]c(C(=O)OCC(=O)NCCc2ccc(OCC)c(OCC)c2)c1C | -12% | ? | -3% | i | -23% | ? | ? | ? | -7% | 25%
Fc1ccc(CNc2nc(-c3ccccc3)nc3ccccc23)cc1 | ? | 18µM* | 2% | i | -11% | -18% | ? | ? | ? | 33%
Cc1nc2nc(C(F)(F)F)[nH]n2c(=O)c1Cc1ccccc1 | . | 4% | 2% | i | 6% | . | . | . | . | .
CC(=O)Nc1cc(OC(C)=O)c2nonc2c1OC(C)=O | 6.3µM* | 2.8µM* | 6.3µM* | . | ? | 3.5µM* | 4.1µM* | 7.3µM* | 21µM* | 9.2µM*
Cc1ccc(S(=O)(=O)c2ccc([N+](=O)[O-])cn2)cc1 | 2.6µM* | 2.8µM* | 7.1µM* | . | ? | 4.6µM* | 3.3µM* | 2.9µM* | 3.3µM* | 5.2µM*
O=S(=O)(Nc1cccc2ncccc12)c1cccs1 | -8% | 6.3µM* | -41% | ? | 3.2µM* | ? | 15µM* | ? | 6.5µM* | 40%
COc1ccc(C(=O)Nc2ccc3[nH]ccc3c2)cc1OC | -12% | 22% | 7% | i | 52% | -17% | . | . | . | .
CC(C)Nc1nc(NCCN2CCCC2)c2sc(-c3ccccc3)cc2n1 | ? | ? | -8% | i | ? | ? | . | . | . | .
Cc1cc(N2CCOCC2)nc(NCc2ccccc2)n1 | 12% | 10µM* | 1% | i | -18% | 0% | 15µM* | -24% | ? | 1%
Cc1ccc(NC(=O)C(Cc2ccccc2)NS(=O)(=O)c2ccc3c(c2)c(=O)n(C)c(=O)n3C)cc1 (configuration not stated) | . | ? | -9% | i | -20% | . | . | . | . | .
CCOC(=O)C1=C(C)N=C2SC(C)C(=O)N2C1c1ccc(C(=O)OC)cc1 (configuration not stated) | 0% | -3% | -8% | i | -9% | 1% | . | . | . | .
Cc1cc(C)cc(C(=O)N2CC(=O)Nc3ccccc32)c1 | 1.2µM* | 10µM* | -11% | ? | 4% | 0.52µM* | 7.3µM* | 7% | 8.2µM* | -3%
COc1ccc(C(=O)Oc2cccc3cccnc23)cc1[N+](=O)[O-] | 10% | 6.3µM* | 5.6µM* | ? | -20% | 16µM* | 3% | 0% | 16% | 5%
CN(C)c1ccc(/C=C/c2nccc3ccccc23)cc1 | . | 72% | -52% | . | . | . | . | . | . | .
COc1ccc(OC)c(C2CC(=O)c3c([nH]c(C(=O)OC4CCC(C)CC4)c3C)C2)c1 (configuration not stated) | . | -10% | -5% | ? | 4% | . | . | . | . | .
O=C(CCS(=O)(=O)c1nc(-c2ccc3c(c2)OCO3)cc(C(F)(F)F)n1)Nc1ccc(Br)cc1 | . | ? | -105% | . | . | . | . | . | . | .
COc1ccccc1-c1noc(-c2ccc(NC(C)C)c([N+](=O)[O-])c2)n1 | . | ? | -16% | i | 55% | . | . | . | . | .

Screening data (PubChem)
